Experimental data as given in publication PMC5700166.
Numbering of substitutions follows the chain as printed.

Tests used:
Test in all cases: protein-binding microarray (PBM); PBM: ~300 nM protein, 6 mM HEPES pH 7.8, 80 mM KCl, 0.5 mM EDTA, 0.5 mM EGTA, 6% glycerol, 35 ng/ul poly-dIdC, 1% milk, 1 h, room temperature; Ap Aiptasia and Nv Nematostella (sea anemones) / Co Capsaspora / Aq Amphimedon (sponge) / Dm Drosophila / Hu human; RHD is the Rel homology domain; high values mean tight binding
Conditions in all cases: dsDNA, one strand shown
GST-Ap-NF-kB RHD = biological target: T1, GST-Ap-NF-kB RHD (Exaiptasia pallida (Aiptasia), UniProt A0A913YAJ5 2-422)
T1 sequence: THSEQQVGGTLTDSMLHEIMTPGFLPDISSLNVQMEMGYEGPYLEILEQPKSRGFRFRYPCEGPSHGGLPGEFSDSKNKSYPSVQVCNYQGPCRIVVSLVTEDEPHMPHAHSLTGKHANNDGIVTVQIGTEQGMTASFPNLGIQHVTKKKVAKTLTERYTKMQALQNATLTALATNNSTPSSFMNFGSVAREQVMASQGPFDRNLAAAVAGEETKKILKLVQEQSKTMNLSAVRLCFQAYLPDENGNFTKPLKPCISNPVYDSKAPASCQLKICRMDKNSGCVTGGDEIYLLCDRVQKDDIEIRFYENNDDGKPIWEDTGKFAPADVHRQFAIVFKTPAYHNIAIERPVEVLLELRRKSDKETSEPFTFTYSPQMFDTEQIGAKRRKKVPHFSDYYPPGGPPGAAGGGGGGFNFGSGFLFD

[1] = biological target: T2, GST-Nv-NF-kB (Cys allele) (Nematostella vectensis, UniProt E5G601 2-411)
T2 sequence: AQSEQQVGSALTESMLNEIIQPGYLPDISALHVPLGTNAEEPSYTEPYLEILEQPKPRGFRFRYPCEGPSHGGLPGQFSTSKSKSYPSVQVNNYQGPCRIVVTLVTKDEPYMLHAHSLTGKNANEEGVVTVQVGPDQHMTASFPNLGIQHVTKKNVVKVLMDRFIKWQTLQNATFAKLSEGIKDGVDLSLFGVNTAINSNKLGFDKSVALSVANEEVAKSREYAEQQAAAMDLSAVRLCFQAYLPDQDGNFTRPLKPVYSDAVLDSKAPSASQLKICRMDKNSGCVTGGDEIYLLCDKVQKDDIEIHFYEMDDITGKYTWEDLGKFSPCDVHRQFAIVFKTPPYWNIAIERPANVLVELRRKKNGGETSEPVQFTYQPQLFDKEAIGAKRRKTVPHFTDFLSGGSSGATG

[2] = biological target: T3, GST-Nv-NF-kB (Ser allele) (Nematostella vectensis, UniProt A7UNT2 2-411)
T3 sequence: T2 sequence with Q21R, C66S, S207N, E215Q, V217A, E225K, A268E, D399E

GST-Co-NF-kB = biological target: T4, GST-Co-NF-kB (Capsaspora owczarzaki, UniProt F1ARL5 200-546)
T4 sequence: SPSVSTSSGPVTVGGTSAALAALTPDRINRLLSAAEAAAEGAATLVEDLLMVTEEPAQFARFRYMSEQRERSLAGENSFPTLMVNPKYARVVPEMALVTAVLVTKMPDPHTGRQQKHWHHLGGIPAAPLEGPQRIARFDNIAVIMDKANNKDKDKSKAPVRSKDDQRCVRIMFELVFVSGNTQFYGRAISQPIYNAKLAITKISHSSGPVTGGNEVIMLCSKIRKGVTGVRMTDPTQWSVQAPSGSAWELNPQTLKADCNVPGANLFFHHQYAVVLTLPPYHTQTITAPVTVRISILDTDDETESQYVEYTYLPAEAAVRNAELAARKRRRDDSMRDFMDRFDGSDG

GST-Dm-Relish = biological target: T5, GST-Dm-Relish (Drosophila melanogaster, UniProt Q94527 99-473)
T5 sequence: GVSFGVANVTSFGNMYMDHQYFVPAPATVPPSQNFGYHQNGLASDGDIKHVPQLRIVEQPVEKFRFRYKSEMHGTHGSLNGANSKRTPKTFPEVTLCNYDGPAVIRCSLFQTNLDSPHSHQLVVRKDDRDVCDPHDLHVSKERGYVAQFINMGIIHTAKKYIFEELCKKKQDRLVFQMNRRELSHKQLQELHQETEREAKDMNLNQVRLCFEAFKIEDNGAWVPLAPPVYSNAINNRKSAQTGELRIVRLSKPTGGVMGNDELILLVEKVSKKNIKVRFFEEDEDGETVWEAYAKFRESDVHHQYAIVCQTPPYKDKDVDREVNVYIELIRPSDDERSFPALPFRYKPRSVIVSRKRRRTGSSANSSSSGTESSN

GST-Aq-NF-kB = biological target: T6, GST-Aq-NF-kB (Amphimedon queenslandica, UniProt A9Y5G7 2-389)
T6 sequence: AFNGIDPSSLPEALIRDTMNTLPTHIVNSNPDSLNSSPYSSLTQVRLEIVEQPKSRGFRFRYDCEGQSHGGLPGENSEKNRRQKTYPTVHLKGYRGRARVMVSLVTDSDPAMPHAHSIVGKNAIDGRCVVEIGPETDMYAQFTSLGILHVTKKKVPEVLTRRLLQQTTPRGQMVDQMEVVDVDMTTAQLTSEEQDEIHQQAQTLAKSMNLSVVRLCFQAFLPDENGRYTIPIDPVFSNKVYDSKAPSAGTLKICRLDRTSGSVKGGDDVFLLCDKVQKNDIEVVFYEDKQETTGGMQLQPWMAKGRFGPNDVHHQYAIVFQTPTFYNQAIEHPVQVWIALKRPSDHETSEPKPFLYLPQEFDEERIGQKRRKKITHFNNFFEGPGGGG

GST-Hu-p50 = GST-Hu-p50 (Homo sapiens, UniProt P19838 7-356)
Chain of GST-Hu-p50 (P19838 7-356): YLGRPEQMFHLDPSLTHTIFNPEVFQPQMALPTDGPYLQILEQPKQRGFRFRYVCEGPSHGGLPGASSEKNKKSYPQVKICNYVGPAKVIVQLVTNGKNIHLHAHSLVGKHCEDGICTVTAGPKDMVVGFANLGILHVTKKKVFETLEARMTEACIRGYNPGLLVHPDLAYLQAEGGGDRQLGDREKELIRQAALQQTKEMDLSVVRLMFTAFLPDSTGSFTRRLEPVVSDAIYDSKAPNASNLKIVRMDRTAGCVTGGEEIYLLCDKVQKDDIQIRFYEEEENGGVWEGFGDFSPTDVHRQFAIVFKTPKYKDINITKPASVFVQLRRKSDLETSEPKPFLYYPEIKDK

Sequence	binding signal (GST-Ap-NF-kB RHD) [z-score]	binding signal [1] [z-score]	binding signal [2] [z-score]	binding signal (GST-Co-NF-kB) [z-score]	binding signal (GST-Dm-Relish) [z-score]	binding signal (GST-Aq-NF-kB) [z-score]	binding signal (GST-Hu-p50) [z-score]
CCGATTAACATCAAAAATCCCCCTGATGTTAATCGGGTCTTGATTCGCTTGACGCTGCTG	11.1	11.4	12.8	8.5	10.1	9.28	8.05
CCGATTAACATCAAATTCCCAATTGATGTTAATCGGGTCTTGATTCGCTTGACGCTGCTG	1.09	3.19	3.78	2.62	3.56	2.06	2.67
CCGATTAACATCAATATTCCCCCTGATGTTAATCGGGTCTTGATTCGCTTGACGCTGCTG	8.39	9.05	10	10.4	6.05	7.05	7.24
CCGATTAACATCAGGAAAATCCCTGATGTTAATCGGGTCTTGATTCGCTTGACGCTGCTG	5.62	7.7	4.73	2.51	7.08	8.07	5.88
CCGATTAACATCAGGAACTTCCCTGATGTTAATCGGGTCTTGATTCGCTTGACGCTGCTG	4.62	5.28	3.16	1.73	4.4	7.58	3.6
CCGATTAACATCAGGGGGTACAATGATGTTAATCGGGTCTTGATTCGCTTGACGCTGCTG	4.98	3.08	4.91	4.94	2.37	2.98	3.09
CCGATTAACATCAGGAATTACCCTGATGTTAATCGGGTCTTGATTCGCTTGACGCTGCTG	4.56	7.58	4.97	2.62	6.61	8.34	4.51
CCGATTAACATCAGGGAAAAGTATGATGTTAATCGGGTCTTGATTCGCTTGACGCTGCTG	3.35	4.5	6.25	4.73	1.56	3.86	2.97
CCGATTAACATCAGGGGAGAAACTGATGTTAATCGGGTCTTGATTCGCTTGACGCTGCTG	4.39	4.53	5.55	7.07	5.35	3.64	4.05
CCGATTAACATCACATTTTTCCCTGATGTTAATCGGGTCTTGATTCGCTTGACGCTGCTG	3.43	5.03	7.3	5.64	2.56	4.26	3.84
CCGATTAACATCAAGAAAACCCCTGATGTTAATCGGGTCTTGATTCGCTTGACGCTGCTG	6.98	7.2	6.87	2.44	7.76	6.52	6.8
CCGATTAACATCAGGGGGACACCTGATGTTAATCGGGTCTTGATTCGCTTGACGCTGCTG	5.64	4.46	4.25	5.26	4.25	5.46	4.49
CCGATTAACATCAGGCGATCCCCTGATGTTAATCGGGTCTTGATTCGCTTGACGCTGCTG	5.05	4.17	5.07	1.58	6.53	5.06	3.98
CCGATTAACATCAGGGGAATCCATGATGTTAATCGGGTCTTGATTCGCTTGACGCTGCTG	8.88	9.29	9.54	5.44	9.65	7	6.48
CCGATTAACATCACCCACCCCCCTGATGTTAATCGGGTCTTGATTCGCTTGACGCTGCTG	3.58	2.85	4.5	3.74	4.19	3.84	3.99
CCGATTAACATCAGGGGAGGTTATGATGTTAATCGGGTCTTGATTCGCTTGACGCTGCTG	4.62	3.22	4.77	4.52	1.82	3.84	3.74
CCGATTAACATCAAATTCCCGCCTGATGTTAATCGGGTCTTGATTCGCTTGACGCTGCTG	3.27	4.23	4.63	3.86	3.49	3.39	3.12
CCGATTAACATCAAGGGGGATCCTGATGTTAATCGGGTCTTGATTCGCTTGACGCTGCTG	8.33	6.38	7.04	3.07	8.84	6.34	6.91
CCGATTAACATCAAAGATCCCCCTGATGTTAATCGGGTCTTGATTCGCTTGACGCTGCTG	7.86	7.46	7.79	6.69	8.85	6.88	6.85
CCGATTAACATCAGGGGGCTTTATGATGTTAATCGGGTCTTGATTCGCTTGACGCTGCTG	5.16	5.53	4.34	1.85	6.23	5.44	5.71
CCGATTAACATCACGGGGATTTATGATGTTAATCGGGTCTTGATTCGCTTGACGCTGCTG	7.32	7.95	8.97	4.67	8.32	5.47	6.63
CCGATTAACATCAAAATCCCAGGTGATGTTAATCGGGTCTTGATTCGCTTGACGCTGCTG	2.06	1.42	1.85	1.6	5.57	2.06	3.17
CCGATTAACATCAGGGATCCCCCTGATGTTAATCGGGTCTTGATTCGCTTGACGCTGCTG	12	10.2	9.22	5.15	11.1	10.3	6.45
CCGATTAACATCAGGGGGTTTACTGATGTTAATCGGGTCTTGATTCGCTTGACGCTGCTG	7.86	6.45	7.4	2.97	9.74	7.06	7.11
